Records with an inconclusive call do not appear. Calls of active or inactive are those of the source. The call rests on the fitted dose curve; in most records, active means well fitted cell-killing curve with a large enough effect; inconclusive means small, poorly fitted or top-dose-only effect, or effect the other way; inactive means no such curve, though single readings can be large or run the other way.
Potency means the concentration at half of the fitted maximal effect.

In the assay the test system is SKOV3. Description: Confirmatory qHTS for gynecologic anti-cancer compounds from libraries of approved drugs and bioactive compounds. Further: nearly all actives have a fitted effect of over 55% in size. Particulars: gynecologic cancer cell panel viability, ATPlite luminescence, 48 h; series mostly up to 57.6 µM. The gist of the method:
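ATP-based luminescent viability (ATPlite) after 48 h drug treatment at 37 °C, 5% CO2, across 57.5 uM–0.977 nM in 1:3 steps. Cells seeded at 1,000 per well 16 h beforehand; IC50 values computed, HEK 293T as selectivity control.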
For `CN(C)CC/C=C1\c2ccccc2COc2ccccc21`, the Potency result was “inactive”.
For `CC(C)n1c(/C=C/[C@@H](O)C[C@@H](O)CC(=O)O)c(-c2ccc(F)cc2)c2ccccc21`, the Potency is 1720 nM (active).
In the case of `O=C1c2c(O)ccc(O)c2C(=O)c2c(NCCNCCO)ccc(NCCNCCO)c21` it was 544 nM (active); in that of `N#CC1(c2cccc(C(=O)Nc3cc(Oc4ccc5nc(NC(=O)C6CC6)sc5n4)ccc3F)c2Cl)CC1`, 17200 nM (active); in that of `CCCCc1nc2cc(/C=C/C(=O)NO)ccc2n1CCN(CC)CC`, 769 nM (active).
As for `CCCCc1oc2ccccc2c1C(=O)c1cc(I)c(OCCN(CC)CC)c(I)c1`, the figure is 70800 nM (active); as for `Cc1cc(Nc2nc(N[C@@H](C)c3ncc(F)cn3)ncc2Cl)n[nH]1`, “inactive”.
Consider `CC[C@@]1(O)C(=O)OCc2c1cc1n(c2=O)Cc2c-1nc1ccccc1c2/C=N/OC(C)(C)C`, for which the Potency is 43.2 nM (active).
In the case of `COc1cc2c(Nc3ccc(NC(=O)c4ccccc4)cc3)ncnc2cc1OCCCN1CCOCC1` it was “inactive”; in that of `Cc1cc(C(=O)N2CCN(c3cccc(Cl)c3)CC2)n(-c2ccccc2)n1`, 544 nM (active).
With `COc1cc2c(Oc3ccc(-c4cnc(Nc5ccc(F)cc5)n(C)c4=O)cc3F)ccnc2cc1OCCCN1CCOCC1`, the Potency result was “inactive”.
In the case of `COc1cc2c(NC3CCN(C(C)C)CC3)nc(C3CCCCC3)nc2cc1OCCCN1CCCC1`, the Potency was 30600 nM (active).
As for `COc1cc(Nc2ncc(F)c(Nc3ccc4c(n3)N(COP(=O)(O)O)C(=O)C(C)(C)O4)n2)cc(OC)c1OC`, the Potency was 5440 nM (active).
In the case of `CCOC(=O)C1=C(C)NC2=C(C(=O)CC(C)(C)C2)C1c1ccc(-c2ccccc2)cc1` (stereo not given) it was “inactive”.
As for `CN(C)C/C=C/C(=O)Nc1cc2c(Nc3ccc(F)c(Cl)c3)ncnc2cc1OC1CCOC1` (stereo not given), the entry is “inactive”; as for `NS(=O)(=O)c1ccc(Nc2nc(OCC3CCCCC3)c3[nH]cnc3n2)cc1`, “inactive”; as for `CC(C)Oc1ccc2c(=O)c(-c3ccccc3)coc2c1`, 21700 nM (active).
`CCc1cccc(CC)c1NC(=O)N1Cc2[nH]nc(NC(=O)c3ccc(N4CCN(C)CC4)cc3)c2C1`: the Potency entry was “inactive”.
In the case of `Cc1nc(N)ncc1-c1nc(N2CCOCC2)c2sc(C(C)(C)O)cc2n1`, the Potency was 432 nM (active).
For the compound `CCCCN(CCCC)CC(O)c1cc(Cl)cc2c1-c1ccc(Cl)cc1/C2=C/c1ccc(Cl)cc1` (stereo not given), the Potency result was “inactive”.
Regarding `O=C(c1ccc(F)c(F)c1Nc1ccc(I)cc1F)N1CC(O)([C@@H]2CCCCN2)C1`, the Potency was 6110 nM (active).
As for `O=C(Nc1cn[nH]c1-c1nc2ccc(CN3CCOCC3)cc2[nH]1)NC1CC1`, the figure is 7690 nM (active); as for `CC(=O)c1cnc2ccc(-c3cc(Cl)c(O)c(Cl)c3)nc2c1NC1CCC(CN(C)C)CC1` (stereo not given), 498 nM (active); as for `CC[C@@]1(O)C(=O)OCc2c1cc1n(c2=O)Cc2cc3c(CN(C)C)c(O)ccc3nc2-1`, 544 nM (active).
For `CCCC(=O)O[C@]1(C(=O)CCl)[C@@H](C)C[C@H]2[C@@H]3CCC4=CC(=O)C=C[C@]4(C)[C@@]3(F)C(=O)C[C@@]21C`, the Potency result was “inactive”.
As for `Nc1nc(Cl)nc2c1ncn2C1OC(CO)C(O)C1F` (stereo not given), the Potency was 432 nM (active).
On to `CCCc1nn(C)c2c(=O)[nH]c(-c3cc(S(=O)(=O)N4CCN(C)CC4)ccc3OCC)nc12`, for which the Potency result is “inactive”.
In the case of `Cn1c(=O)c(F)c(Nc2ccc(I)cc2F)c2c(=O)n(CC(O)CO)cnc21` (stereo not given) it was 485 nM (active); in that of `COc1cc(Nc2ncc3c(n2)-c2ccc(Cl)cc2C(c2c(F)cccc2OC)=NC3)ccc1C(=O)O`, “inactive”.
Take `OCCNC1CCCc2c1[nH]c1ccc(-c3ccccc3)cc21` (stereo not given): the Potency was 30600 nM (active).
